Results as given in PubChem BioAssay (NCATS).
Values joined by “and” are separate entries in the source; they are usually repeats but may differ in a detail not shown here. Equal entries are not always repeated. Results filed as inconclusive are left out. Where a structure was tested more than once in an assay, its records may differ in their call. Active and inactive are the calls of the source. Calls come from the whole dose curve; as a rule, active = well fitted curve in the direction sought with a large enough effect; inconclusive = small, poorly fitted or top-dose-only effect, or another doubt; inactive = no such curve, though single readings can be large; an effect the other way counts as inactive or inconclusive.

Experiments:
[1] = qHTS assay for measurement of the activity of small molecule inhibitors on Zika virus induced Caspase-3 activity in human iPSC derived neural progenitor cells (hNPCs) (AID 1224857); note: nearly all actives have a fitted effect of over 65% in size
In short: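 Human iPSC-derived neural progenitor cells pretreated 1 hr with compounds, then infected with Zika virus (2 FFU/cell) for 6 hours at 37 C. Caspase-3/7 measured by Caspase-Glo luminescence; % inhibition calculated from induction scaled to uninfected (0%) and infected (100%) wells.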

[2] = qHTS assay for measurement of the activity of small molecule inhibitors on Zika virus induced Caspase-3 activity in human astrocytoma cells (AID 1224859)
In short: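 SNB-19 astrocytoma cells, 250/well, pretreated 1 h with compounds, then Zika virus at 2 FFU/cell for 6 h at 37 C; Caspase-Glo 3/7 luminescence after 30 min; percent inhibition normalised to uninfected and infected controls.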

[3] = qHTS Screen of the MIPE 4.0 Collection Against Ewings Sarcoma (RDES) (AID 1259252); note: nearly all actives have a fitted effect of over 35% in size; note: potency is the fitted concentration of half-maximal effect
In short: (§1)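 After a 4 h attachment period in RPMI/5% FBS, cells were pin-dosed with test compounds; DMSO served as negative and 9.2 uM bortezomib (final) as positive control. Luminescent CellTiter-Glo signal at 48 h defined viability.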

[4] = qHTS Screen of the MIPE 4.0 Collection Against Ewings Sarcoma (TC71) (AID 1259253); note: nearly all actives have a fitted effect of over 40% in size; note: potency is the fitted concentration of half-maximal effect
In short: as §1

[5] = qHTS Screen of the MIPE 4.0 Collection Against Ewings Sarcoma (EW8) (AID 1259255); note: nearly all actives have a fitted effect of over 35% in size; note: potency is the fitted concentration of half-maximal effect
In short: as §1

[6] = qHTS Screen of the MIPE 4.0 Collection Against Ewings Sarcoma (TC32) (AID 1259256); note: nearly all actives have a fitted effect of over 45% in size; note: potency is the fitted concentration of half-maximal effect
In short: as §1

[7] = P-glycoprotein substrates identified in KB-8-5-11 adenocarcinoma cell line, qHTS therapeutic library screen (AID 1346987); note: nearly all actives have a fitted effect of over 65% in size; note: potency is the fitted concentration of half-maximal effect
In short: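 In this qHTS, P-gp-rich KB-8-5-11 cells received library compounds across a concentration range. Viability was quantified by luminescence after 72 h at 37 degree C.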

[8] = NS1 protein of Zika virus - qHTS assay to identify small molecule inhibitors in human HEK 293 cells (AID 1347053); note: nearly all actives have a fitted effect of over 55% in size; note: potency is the fitted concentration of half-maximal effect
In short: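 Read-out is a two-antibody TR-FRET for ZIKV NS1, normalized between uninfected cells and infected cells. Compound added 1 h before MR766 infection at MOI 0.5; human HEK 293 cells incubated 24 h, 37 C.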

[9] = P-glycoprotein substrates identified in KB-3-1 adenocarcinoma cell line, qHTS therapeutic library screen (AID 1346986); note: nearly all actives have a fitted effect of over 60% in size
In short: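 Dose-response cytotoxicity, KB-3-1 vs P-gp-high KB-8-5-11, no colchicine in assay medium. Read: CellTiter-Glo at 72 h.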

[10] = Identifying Small Molecule Inhibitors of Pancreatic Cancer Stem Cells (SN12C, Adherent) (AID 1259358);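 note: potency is the fitted concentration of half-maximal effect; cell survival measured after 48 h of compound exposure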
In short: (§2)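 Adherent (2D) versus sphere (3D) formats; spheres generated 14 d in SCM beforehand. Compound transferred by pin tool after 4 h, 48 h incubation, CellTiter-Glo endpoint.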

[11] = Identifying Small Molecule Inhibitors of Pancreatic Cancer Stem Cells (A278, Adherent) (AID 1259361);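 note: viability read after 48 h compound exposure; nearly all actives have a fitted effect of over 35% in size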
In short: as §2

[12] = Identifying Small Molecule Inhibitors of Pancreatic Cancer Stem Cells (Panc1, Adherent) (AID 1259362); details: Potency: viability;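 note: compound exposure lasted 48 h before the viability read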
In short: as §2

C[C@]12CC[C@H]3[C@@H](CCC4=CC(=O)CC[C@@]43C)[C@H]1CC[C@H]2OC(=O)CCC1CCCC1
inactive: Potency [1] | Potency [2] | Potency [3] | Potency [4] | Potency [5] | Potency [6] | Potency [7] | Potency [8]

CCCN(CCC)c1c([N+](=O)[O-])cc(S(N)(=O)=O)cc1[N+](=O)[O-]
inactive: Potency [1] | Potency [2]

C[N+]1(C)C2CC(OC(=O)[C@H](CO)c3ccccc3)CC1C1OC12 (stereo partly drawn)
inactive: Potency [1]

C[C@H]([C@H](O)CCC(C)(C)O)[C@H]1CC[C@@]2(O)C3=CC(=O)[C@@H]4C[C@@H](O)[C@@H](O)C[C@]4(C)[C@@H]3CC[C@]12C
inactive: Potency [1] | Potency [2] | Potency [3] | Potency [4] | Potency [5] | Potency [6] | Potency [7] | Potency [8]

C=C[C@@H]1CN2CCC1C[C@@H]2[C@@H](O)c1ccnc2ccccc12 (stereo partly drawn)
active: Potency [3] 16.6 µM | Potency [4] 18.7 µM
inactive: Potency [1] | Potency [2]

CC(C)(C)[C@]1(O)C[C@@H]2OC(=O)C[C@@]23C(=O)O[C@@H]2OC(=O)[C@H](O)C213 (stereo partly drawn)
active: Potency [4] 20.9 µM
inactive: Potency [1] | Potency [2] | Potency [3] | Potency [5] | Potency [6] | Potency [9] | Potency [7] | Potency [8]

CCN1C[C@]2(OC(=O)c3ccccc3NC(C)=O)CC[C@H](OC)[C@@]34[C@H]5CC6[C@@H](OC)C[C@](O)(C(C[C@@H]23)[C@@H]14)[C@@]5(O)[C@@H]6OC
inactive: Potency [1] | Potency [2] | Potency [3] | Potency [4] | Potency [5] | Potency [6] | Potency [9] | Potency [7] | Potency [8]

CSCC[C@@H](NC(=O)[C@@H](Cc1ccccc1)NC(=O)CNC(=O)CNC(=O)[C@@H](N)Cc1ccc(O)cc1)C(=O)O
inactive: Potency [1] | Potency [2] | Potency [3] | Potency [4] | Potency [5] | Potency [6] | Potency [7] | Potency [8]

Cc1ccccc1-n1c(Cn2cnc3c(N)ncnc32)nc2cccc(C)c2c1=O
active: Potency [3] 1.18 µM | Potency [4] 1.87 µM | Potency [5] 5.26 µM | Potency [6] 0.833 µM | Potency [10] 18.7 µM | IC50 (viability decrease) [11] 18.7 µM | Potency [7] 590 nM
inactive: Potency [1] | Potency [2] | Potency [12]

c1ccc2c(CN3CCNCC3)cccc2c1
inactive: Potency [1] | Potency [2] | Potency [3] | Potency [4] | Potency [5] | Potency [6] | Potency [9] | Potency [7] | Potency [8]

C[C@@]12OC(=O)[C@]1([C@@H](O)[C@@H]1C=CCCC1)NC(=O)[C@H]2CCCl
active: Potency [3] 0.0372 µM | Potency [4] 0.0296 µM | Potency [5] 0.0264 µM | Potency [6] 0.0418 µM | Potency [7] 148 nM | Potency [8] 0.833 µM
inactive: Potency [1] | Potency [2]

N#C[C@H](O[C@@H]1O[C@H](CO[C@@H]2O[C@H](CO)[C@H](O)[C@H](O)[C@H]2O)[C@H](O)[C@H](O)[C@H]1O)c1ccccc1
inactive: Potency [1] | Potency [2]
active: Potency [3] 23.5 µM | Potency [4] 20.9 µM | Potency [5] 20.9 µM | Potency [6] 26.4 µM | Potency [7] 20900 nM

CCCC[N+]1(C)[C@H]2CC(OC(=O)[C@H](CO)c3ccccc3)C[C@H]1[C@H]1O[C@H]12 (stereo partly drawn)
inactive: Potency [1] | Potency [2] | Potency [3] | Potency [4] | Potency [5] | Potency [6] | Potency [7] | Potency [8]

CCC(=O)OC1CCC2C3CCC4=CC(=O)CC[C@@]4(C)C3CC[C@]12C (stereo partly drawn)
inactive: Potency [1] | Potency [2] | Potency [3] | Potency [4] | Potency [5] | Potency [6] | Potency [9] | Potency [8]

Cc1c(C(=O)Nc2cccc(C(F)(F)F)c2)cc(-c2ccccc2)n1CCCN1CCOCC1
active: Potency [3] 13.2 µM | Potency [4] 6.62 µM | Potency [5] 16.6 µM | Potency [6] 8.33 µM
inactive: Potency [1] | Potency [2]

C[C@]12CC[C@H]3[C@@H](CCC4=CC(=O)CC[C@@]43C)[C@H]1CC[C@H]2O
inactive: Potency [1] | Potency [2] | Potency [3] | Potency [4] | Potency [5] | Potency [6] | Potency [8]
active: Potency [7] 11800 nM

COc1ccc(N(C(=O)Oc2c(C)cccc2C)c2ccnc(Nc3ccc(N4CCN(C)CC4)cc3)n2)c(OC)c1
active: Potency [3] 1.87 µM | Potency [4] 2.35 µM | Potency [5] 2.64 µM | Potency [6] 2.64 µM
inactive: Potency [1] | Potency [2] | Potency [8]
inactive and 20.6 µM (active): Potency [7]

CCN1CCN(C(=O)Cc2ccc(Nc3ncc(F)c(Nc4ccc(C(=O)Nc5ccccc5Cl)cc4)n3)cc2)CC1
active: Potency [3] 8.33 µM | Potency [4] 5.9 µM | Potency [5] 2.96 µM | Potency [6] 4.18 µM | Potency [7] 2.96 µM and 1.16 µM | Potency [8] 11.8 µM
inactive: Potency [1] | Potency [2]

C[C@@H]1[C@H](O)[C@@H](C)C=CC=CCCC=CC=CC=CC=C[C@H](O[C@H]2O[C@@H](C)[C@H](O)[C@@H](N)[C@@H]2O)CC2O[C@](O)(C[C@@H](O)[C@H](O)CC[C@@H](O)C[C@@H](O)C[C@@H](O)CC(=O)O[C@H]1C)C[C@H](O)[C@H]2C(=O)O
inactive: Potency [1] | Potency [2] | Potency [3] | Potency [4] | Potency [5] | Potency [6] | Potency [9] | Potency [7] | Potency [8]
